Vaccinia mCherry: inhibitors of vaccinia virus infection (mCherry reporter signal); Vaccinia virus mCherry reporter infection, fluorescence; Potency, µM (highest dose often 36.5 µM), for inactives: at the top dose activity change, negative = inhibition, actives largely listed as inhibitors; 0.63% of 310,000 active; calls by dose curve; tested in A549 cells; further: on the % scale 0 is the no-effect control and ±100 the full control effect; nearly all actives have a fitted effect of over 35% in size
Pf growth 96h: P. falciparum growth inhibition at 96 hour, primary screen for plastid delayed-death inhibitors | P. falciparum luciferase reporter growth, 96 h | 6.9% of 320,000 active | Potency, µM (top dose mostly 28.7 µM), without a hit: at the top dose activity change, negative = inhibition, actives largely listed as inhibitors; further: on the % scale 0 is the no-effect control and ±100 the full control effect
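Parasite growth measured via integrated firefly luciferase reporter in P. falciparum. Infected erythrocytes at 2% hematocrit, 0.05% parasitemia final were treated 96 hours at 37 C under 5% CO2, and luminescence was read.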
NS1 inh: influenza NS1 inhibition. Potency, µM (doses to about 46.1 µM), without a hit: at the highest dose activity, positive = more growth. 0.4% of 270,000 active; calls by dose curve; further: actives are rising curves; nearly all actives have a fitted effect of over 50% in size
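Compounds were scored for reversing the slow growth caused by influenza A NS1 in S. cerevisiae, measured by optical density at 600 nm. Assay medium contained 2% galactose at pH 6.0; NS1-free yeast of the same strain were the positive control.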
HCV inh: inhibitors of hepatitis C virus infection; Huh7.5.1 HCVcc-Cre infection, luciferase reporter, 44 h; Potency, µM (highest dose often 41.8 µM), for the others: at the highest dose activity change, negative = inhibition, actives largely listed as inhibitors; 3.4% of 340,000 active; AID 651820; further: on the % scale 0 is the no-effect control and ±100 the full control effect
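Compounds are dispensed onto cells plated 4 h earlier at 1,000 per well, with HCVcc-Cre virus (about 0.5 moi) added next. Following 44 h of culture, luminescent signal is measured for 15 sec after 15 min with substrate at room temperature.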
Pf growth 48h: P. falciparum growth inhibition at 48 hours (one generation). P. falciparum luciferase growth in erythrocytes, 48 h. Potency, µM (highest dose often 28.7 µM), for inactives: top-dose activity change, negative = inhibition, usual class: inhibitors. 5.9% of 310,000 active. AID 504832; further: on the % scale 0 is the no-effect control and ±100 the full control effect
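A one-generation exposure of luciferase-tagged malaria parasites in RPMI 1640/Albumax erythrocyte culture, 37 C and 5% CO2. Inhibition is inferred from decreased luminescence after adding detection reagent.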
Vaccinia Venus: vaccinia inhibition (Venus reporter). Vaccinia virus Venus reporter expression, fluorescence. Potency, µM (top dose mostly 36.5 µM), inactives show at the highest dose activity change, negative = inhibition, usual class: inhibitors. 0.46% of 330,000 active; calls by dose curve; tested in A549 cells; further: on the % scale 0 is the no-effect control and ±100 the full control effect; nearly all actives have a fitted effect of over 30% in size
Numbers without * were called inactive; i = inactive; ? = inconclusive; nt = not tested or not shown; [ ] = dose if it differs, or a comment. This is a sample that favours compounds with a hit; in the whole collection about 11% have one here. Unless noted, the call rests on the fitted dose curve; in most records, active means well fitted inhibition curve with a large enough effect; inconclusive means small, poorly fitted or top-dose-only effect, or another doubt; inactive means no such curve, though single readings can be large or run the other way. Potency means the concentration at half of the fitted maximal effect.

SMILES	Vaccinia mCherry	Pf growth 96h	NS1 inh	HCV inh	Pf growth 48h	Vaccinia Venus
Cc1cc(/C=C(/C#N)c2nc3ccccc3[nH]2)c(C)n1-c1cc(C(=O)O)cc(C(=O)O)c1	i	100.7%	6.3%	1.8%	1.4%	-0.4%
CCOC(=O)C1CCCN(C(=O)c2cc(-c3ccccc3)on2)C1 (configuration not stated)	i	nt	-11.0%	4.0%	180.9%	-5.3%
COc1ccccc1NC(=O)Nc1nnc(Cc2ccccc2F)s1	nt	11.6%	3.0%	-28.7%	-0.4%[0.00184 µM]	nt
Cc1nc(CN2CCCC2=NC#N)n(-c2ccccc2)n1	nt	24.0%	-1.4%	5.8%	9.0%	nt
N#Cc1c(N)nc(N)nc1Nc1ccc(Br)cc1	-21.9%	325.2%	-2.6%	-23.9%	191.1%	-24.1%
CC(C)c1onc(C(=O)N2CCCCC2C)c1[N+](=O)[O-] (configuration not stated)	-15.0%	0.0%	0.1%	8.8%	-4.3%	-12.0%
COc1ccc(NC(=S)N(Cc2ccc(N(C)C)cc2)Cc2ccco2)cc1	-15.8%	0.657µM*	10.0%	4.9%	3.2%	-23.2%
Cc1ccc(-n2nnnc2-c2cnc(N3CCCC3)nc2C(F)(F)F)cc1	?	4.6%	-85.2%	11.2µM*	nt	?
Cc1ccc(S(=O)(=O)Nc2cc(C(=O)NCCN(C)C)ccc2N2CCCC2)cc1	nt	8.28µM*	0.1%	10.0%	-3.5%	nt
COc1ccccc1Cc1c(C2CCCCC2)nc2ccc(Br)cn12	-9.6%	nt	nt	nt	nt	-17.1%
Cn1c(=NC(=O)CS(=O)(=O)c2ccccc2)sc2ccccc21	i	39.1%	nt	-25.5%	74.7%	-9.1%
CC(C)(CO)N=C1NS(=O)(=O)c2cc([N+](=O)[O-])ccc21	i	?	13.6%	?	?	-23.1%
COc1ccc(S(=O)(=O)N2CCOCC2)cc1NC(=O)Cc1sc(C)nc1-c1ccc(F)cc1	-18.8%	?	nt	-26.5%	?	-12.5%
CCCN(CCC)S(=O)(=O)c1ccc(NC(=O)C2CCCO2)cc1 (configuration not stated)	nt	9.28µM*	5.5%	-1.6%	?	-14.9%
O=C(NC1CC1)c1ccc2c(c1)C1C3CCC(C3)C1C(c1ccccc1)N2 (configuration not stated)	?	7.38µM*	-7.0%	-5.5%	9.28µM*	-15.4%
COc1ccccc1-c1nnc(NC(=O)CCS(=O)(=O)c2ccc(F)cc2)o1	?	nt	nt	nt	nt	4.47µM*
COc1cc(C)nc(N2CCC(C(N)=O)CC2)n1	-5.3%	9.28µM*	0.2%	4.5%	9.2%	-9.6%
Cc1ccc(Cn2ncc3c(N4CCN(Cc5ccc(Cl)cc5)CC4)ncnc32)cc1	-26.6%	-14.4%	7.0%	4.47µM*	?	-18.4%
CCCCC(=NCCc1c(C)[nH]c2ccccc12)C1=C(O)CC(c2ccccc2)CC1=O (configuration not stated)	-17.1%	?	nt	?	9.28µM*	-21.1%
Oc1cc[c]([Hg][Cl])cc1	nt	1.51µM*	nt	nt	1.9µM*	nt
Cc1ccccc1OCCC(=O)OCC(=O)Nc1cc(S(=O)(=O)N2CCOCC2)ccc1Cl	-23.9%	8.4%	nt	16.0%	-4.4%	-15.0%
Cc1nnc(N/N=C\c2ccc(-c3ccccc3[N+](=O)[O-])o2)n1N	?	?	-41.0%	-26.6%	-8.4%	22.4µM*
COc1ccccc1-n1c(SCC(=O)O)nc2c(sc(=S)n2-c2ccc(C)c(C)c2)c1=O	nt	?	?	12.2%	-1.7%	nt
CC(=O)[C@H]1CC[C@H]2[C@@H]3CCC4=CC(=O)CC[C@]4(C)[C@H]3[C@H](O)C[C@]12C	-26.9%	-23.1%	27.4%	1.7%[8.37 µM]	7.9%	-13.0%
COC(=O)c1[nH]c2cc(OC)ccc2c1NC(=O)CN1CCC(C(N)=O)CC1	i	-11.9%	2.2%	27.5%	6.0%	-12.3%
SMILES	Vaccinia mCherry	Pf growth 96h	NS1 inh	HCV inh	Pf growth 48h	Vaccinia Venus
N#Cc1ccc(C(=O)NCC(c2ccco2)N2CCCCC2)cc1 (configuration not stated)	nt	10.4µM*	1.0%	-29.9%	nt	16.6%
Cc1ccc(N2CCOCC2)c2c1C(=O)c1ccccc1C2=O	-15.3%	?	nt	?	?	-21.6%
CCOC(=O)CN1C2=NCCN2c2ccccc21	nt	nt	5.6%	?	23.3%	11.5%
Cc1ccc(Nc2nc(-c3cccnc3)cs2)cc1C	nt	?	-6.3%	?	-32.9%	nt
Cc1cc(C)n(-c2nc(Nc3ccccc3C(F)(F)F)nc(-n3nc(C)cc3C)n2)n1	nt	-107.6%	16.6%	5.62µM*	4.15µM*	12.6µM*
Cc1c(C(O)CN2CCN(Cc3ccc4c(c3)OCO4)CC2)c2ccccc2n1C (configuration not stated)	-21.1%	?	14.0%	17.8µM*	?	-5.1%
CNC(=S)N(Cc1ccco1)Cc1cc2cc(OC)ccc2[nH]c1=O	4.4%	293.5%	3.8%	-29.8%	2.62µM*	-7.3%
CCn1c(CNC(=O)COc2ccc(C(C)C)cc2)nnc1SCC(=O)NC1CCCCC1C (configuration not stated)	nt	10.4µM*	1.7%	-7.7%	11.7µM*	nt
O=C(c1ccc(S(=O)(=O)N2CCCC2)cc1)N1CCCCCC1	nt	-2.5%	2.6%	7.9%	?	nt
CCn1c(COc2cccc(OC)c2)nnc1SCC(=O)Nc1ccccc1C(=O)OC	nt	nt	-13.1%	?	?	nt
Cc1cc(C)nc(N2CCC(C(=O)NCc3cccc(C(F)(F)F)c3)CC2)n1	i	2.08µM*	6.7%	-6.9%	1.9%	-11.8%
Cc1ccc(S(=O)(=O)N2CCN(C(=O)c3ccc(N4CCCCC4)c([N+](=O)[O-])c3)CC2)cc1	-19.7%	10.4µM*	7.4%	?	?	-17.9%
COc1cc2c(cc1OC)CN(C1CC(=O)N(c3c(C)cccc3C)C1=O)CC2 (configuration not stated)	-5.0%	?	nt	-1.6%	6.57µM*	3.0%
CCn1c(CNC(=O)COc2ccc(C(C)C)cc2)nnc1SCC(=O)Nc1cc(F)ccc1C	i	?	8.5%	-21.9%	?	-18.1%
COC(=O)c1[nH]c2ccc(C)cc2c1NC(=O)CN1CCN(c2ccccc2)CC1	?	nt	-9.3%	?	10.4µM*	?
Cc1ccccc1CN1C(=O)CSc2ccc(C(=O)N3CCOCC3)cc21	nt	?	5.7%	3.2%	-24.5%	-1.0%
C=C1C(=O)O[C@@H]2[C@H]3O[C@]3(C)CC/C=C(\C)CC[C@@H]12	i	nt	nt	-10.8%	nt	-12.7%
O=C(c1ccc(N2CCCCC2)c([N+](=O)[O-])c1)N1CCN(c2ccccn2)CC1	nt	?	nt	?	-10.0%	nt
Cc1ccc2c(c1)N(CC(=O)N1CCOCC1)C(=O)C(C)O2 (configuration not stated)	-19.1%	-2.8%	2.5%	13.3%	6.9%	-20.3%
